Test results taken from PubChem BioAssay AID2642 (Johns Hopkins Ion Channel Center, 2010).
Among all 310,000 compounds or so, about 3,900 (1.3%) were called active.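 The calls were made as follows: active = compounds whose thallium flux B-score, printed positive for inhibition, exceeds three library SD while starting fluorescence stays within three; inactive = the rest.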 For the sample, actives were picked, then their nearest neighbours and some compounds at random.

target: Potassium voltage-gated channel subfamily KQT member 1 (Homo sapiens) (UniProt P51787); assay: inhibitors of human KCNQ1 channel, primary screen, cell-based, thallium flux, high-throughput (AID 2642); settings: CHO-K1 KCNQ1, FluxOR thallium flux fluorescence, at 10 µM; hits give high values;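 also: channel opened by potassium depolarization with thallium stimulus after 20 min compound exposure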
Sequence (P51787 whole entry, looked up): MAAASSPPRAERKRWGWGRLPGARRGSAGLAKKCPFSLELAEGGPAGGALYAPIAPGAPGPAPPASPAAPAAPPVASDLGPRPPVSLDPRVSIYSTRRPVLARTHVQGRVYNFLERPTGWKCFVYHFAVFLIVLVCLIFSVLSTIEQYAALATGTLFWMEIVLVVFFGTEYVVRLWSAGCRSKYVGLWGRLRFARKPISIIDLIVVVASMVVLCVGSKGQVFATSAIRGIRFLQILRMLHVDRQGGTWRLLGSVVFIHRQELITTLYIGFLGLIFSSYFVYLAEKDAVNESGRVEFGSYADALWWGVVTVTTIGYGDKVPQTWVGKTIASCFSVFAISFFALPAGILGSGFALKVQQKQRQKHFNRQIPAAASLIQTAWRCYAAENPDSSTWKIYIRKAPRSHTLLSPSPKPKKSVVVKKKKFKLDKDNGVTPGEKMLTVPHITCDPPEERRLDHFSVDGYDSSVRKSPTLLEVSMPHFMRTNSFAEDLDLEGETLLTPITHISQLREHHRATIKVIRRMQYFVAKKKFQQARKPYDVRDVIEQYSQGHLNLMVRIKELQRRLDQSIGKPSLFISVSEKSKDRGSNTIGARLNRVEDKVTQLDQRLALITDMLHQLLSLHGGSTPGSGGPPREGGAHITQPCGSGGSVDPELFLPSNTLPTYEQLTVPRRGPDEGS

SMILES | B-score
CSc1nc2ccc(S(=O)(=O)N3CCc4ccccc43)cc2s1 | inactive
N#C/C(=C/c1ccc(N2CCOCC2)o1)C(=O)N1CCOCC1 | inactive
Cc1ccc(C)c(N2CCN(S(=O)(=O)c3c(C)[nH]c(C)c3C(=O)N3CCCC3)CC2)c1 | inactive
CCN=C1S/C(=C\c2cc(Br)ccc2OCC(=O)OCC)C(=O)N1CC | inactive
COc1ccc2c(c1)CCc1cn3ncc(C#N)c3nc1-2 | inactive
COc1ccc(C(=O)NC2CCCc3c2cnn3-c2cccc(C)c2C)c(OC)n1 (stereo not drawn) | 11 (active)
CCn1ccnc1CN(C)C(=O)c1cc(COc2ccc(-n3cncn3)cc2)on1 | inactive
Cc1ccc(NC(=O)CC(=O)Nc2ccc(C)cc2)cc1 | inactive
COc1ccc(N2CCN(C(=O)Cn3cnc4sc(C)c(S(=O)(=O)N5CCOCC5)c4c3=O)CC2)cc1 | inactive
CCCN1Cc2cccc(C(=O)NCc3ccccc3)c2C1=O | 8 (active)
COc1ccc(S(=O)(=O)N2CCCC(C(=O)NCCCn3ccnc3)C2)cc1OC (stereo not drawn) | inactive
CCC(C)(C(=O)NC1CCCCC1)N(C)C(=O)c1ccc2c(c1)OCO2 (stereo not drawn) | inactive
c1ccc(-c2ccc3c(c2)NC(C2Nc4cc(-c5ccccc5)ccc4O2)O3)cc1 (stereo not drawn) | inactive
CC(=O)c1c(C)n(-c2ccc(C)cc2)c2ccc(O)cc12 | inactive
Fc1ccc(N2N=C(c3cccs3)CC2c2ccco2)c(F)c1 (stereo not drawn) | 6 (active)
COc1ccc(S(=O)(=O)N2CCN(C(=S)NCC3CCCO3)CC2)cc1OC (stereo not drawn) | inactive
COc1ccc(C2NC(=O)C(=O)/C2=C(\O)c2ccc(Cl)cc2)cc1OC (stereo not drawn) | inactive
CCOC(=O)C1CCN(C(=O)C2(NC(=O)Nc3cccc(F)c3)CCCCC2)CC1 | inactive
COc1ccc(C(=O)NC2CC(C)(C)Cc3c2cnn3-c2ccccc2C)o1 (stereo not drawn) | inactive
CNC(=O)c1ccsc1NC(=O)c1ccc(S(=O)(=O)N2CCc3ccccc32)cc1 | 7 (active)
C/C(=N\NC(=S)NC1CCCCC1)c1ccc(C)o1 | inactive
Cc1nc(N2CCN(c3ccccn3)CC2)c2c(C)c(C(=O)Nc3ccc(F)c(Cl)c3)sc2n1 | 13 (active)
O=C(Nc1nnc(S(=O)(=O)N2CCCCCC2)s1)c1cccc(Br)c1 | 7 (active)

SMILES | B-score
O=C(CC(NCCN1CCOCC1)C(=O)O)Nc1cccc(Cl)c1 (stereo not drawn) | inactive
COc1ccc(NC(=O)c2cnc(NS(=O)(=O)c3ccccc3)nc2)cc1 | inactive
COc1cccc(NC(C)=[N+](C)CCNS(=O)(=O)c2ccc(Cl)cc2)c1 | 6 (active)
CCOC(=O)c1nc(C)n(-c2ccc(Cl)cc2Cl)n1 | inactive
O=C(CN1C(=O)S/C(=C\c2ccccc2Cl)C1=O)NC1C=CS(=O)(=O)C1 (stereo not drawn) | inactive
COCc1cc(C)nc2sc3c(=O)n(-c4cccc5ccccc45)nnc3c12 | inactive
Cn1c(=O)c2c(nc(N3CCOCC3)n2CCNC2=NCCC2)n(C)c1=O | inactive
COC(=O)CNC(=O)c1cc(-c2ccncc2)nc2ccccc12 | inactive
Clc1ccc2nc(CSc3ccccc3)cn2c1 | inactive
O=C(c1ccncc1)N1CCN(S(=O)(=O)c2cccc([N+](=O)[O-])c2)CC1 | inactive
COc1ccc(N2CC(C(=O)N[C@@H](C)C(=O)N3CCCCC3)CC2=O)cc1 (stereo partly drawn) | inactive
COc1ccc(CCNc2cc(N3CCN(C(=O)c4ccccc4OC)CC3)ccc2[N+](=O)[O-])cc1OC | inactive
COCCSc1nnc(NC(=O)c2cc(OC)c(OC)cc2[N+](=O)[O-])s1 | inactive
O=C(Nc1ccccc1N1CCCC1)c1ccc2ccccc2c1 | inactive
CCn1c(C)c(C)c2cc(C(=O)N3CCN(c4cccc(C)c4C)CC3)ccc21 | 10 (active)
Cc1cc(OCC(=O)N2CCN(c3ncccn3)CC2)ccc1Cl | inactive
CNS(=O)(=O)c1ccc(N2CCCC2=O)c([N+](=O)[O-])c1 | inactive
CCC(C)[C@@H](C(=O)N1CCNCC1)n1cc(CCCCN)nn1 (stereo partly drawn) | inactive
CCN(CC)CCn1cnc2c1c(=O)[nH]c(=O)n2Cc1ccccc1 | inactive
CC(C)CCN1C(=O)c2ccc(C(=O)Nc3cccc(S(N)(=O)=O)c3)cc2C1=O | inactive
COc1ccc(-c2cc(C(=O)Nc3ccccc3O)c3ccccc3n2)cc1 | inactive
N#CC1=C(SCc2ccccc2)NC(=O)C(C#N)C12CCCC2 (stereo not drawn) | inactive
Cc1cccc(N2CCN(C(=O)c3cnn4c(C(F)F)cc(-c5ccccc5)nc34)CC2)c1C | 7 (active)

SMILES | B-score
CC(C)(C)OC(=O)N/N=C/c1cn(-c2ccccc2)nc1-c1cccnc1 | inactive
CCCc1ccc(-c2c(C)sc(NC(=O)c3ccnn3C)c2C#N)cc1 | inactive
CSCCC(NS(=O)(=O)/C=C/c1ccccc1)C(=O)N1CCC(C)CC1 (stereo not drawn) | inactive
N#Cc1c(-c2ccccc2)nc(SCc2ccc([N+](=O)[O-])cc2)[nH]c1=O | inactive
Cc1ccc(-c2nn(-c3ccccc3)cc2/C=N/NC(=O)c2ccc3c(c2)OCO3)cc1 | 6 (active)
Cc1nc(C(=O)Nc2ccc(Cl)cc2)sc1C1(C)CC(c2ccccc2)=NO1 (stereo not drawn) | 6 (active)
COc1ccccc1N1CCN(C(=O)c2ccc(NC3=NC4CS(=O)(=O)CC4S3)cc2)CC1 (stereo not drawn) | inactive
COc1cccc(OCC(O)CNC(=O)c2oc3c(C)c(C)ccc3c2C)c1 (stereo not drawn) | inactive
COc1ccc2c(c1)c(=O)c(C(=O)c1ccc(Cl)cc1)cn2CC(=O)Nc1ccc(F)cc1 | inactive
CCCCCCCCCCCCN1C(=O)CSC1c1cccnc1 (stereo not drawn) | 9 (active)
CCNC(=S)N(CCN(CC)CC)Cc1cc2cc3c(cc2[nH]c1=O)OCO3 | inactive
CCOC(=O)c1ccc(NC(=O)CSc2nnc(COc3ccccc3OC)n2C)cc1 | inactive
CCOc1ccc(CN2CCN(CCCc3ccccc3)C(CCO)C2)cc1 (stereo not drawn) | inactive
O=C(Nc1nnc(S(=O)(=O)N2CCOCC2)s1)c1cccc(Br)c1 | inactive
COc1ccc(NC(=O)C2=CC(c3ccc(OC)c(OC)c3)=NS(=O)(=O)N2C)cc1 | inactive
COC(=O)c1ccc(NC(=O)c2cc(Cl)ccc2OC)cc1 | inactive
COc1ccc(C2C(C#N)=C(/N=C/N3CCOCC3)OC3=C2C(=O)CC(C)(C)C3)cc1OC (stereo not drawn) | inactive
O=c1ccc2cc(S(=O)(=O)Nc3ccccc3F)ccc2o1 | inactive
COCCn1c(SCC(=O)Nc2cc(OC)ccc2OC)nc2c(c1=O)SC(C)C2 (stereo not drawn) | inactive
Cc1ccc(NC(=O)Nc2cccnc2)cc1 | inactive
CSc1nccc(NC(=O)c2ccc(C(C)(C)C)cc2)n1 | 7 (active)
COc1ccccc1C(=O)NC(CCSC)C(=O)NNC(=O)c1csc(N2CCOCC2)n1 (stereo not drawn) | inactive
